Measured values reported in ChEMBL document CHEMBL4513216, “Probing the Open Global Health Chemical Diversity Library for Multistage-Active Starting Points for Next-Generation Antimalarials” (ACS Infect Dis, 2020).
In all, about 68,000 compounds went through this assay and about 2,700 (4%) showed an effect of 50% or more. Shown is part of a subset that was picked to be rich in strong results.

Tested on: Plasmodium berghei
Assay: Screen against P. berghei liver stage (PbLuc), transformed with Luciferase, at 2uM
Assay type: functional, HepG2
Conditions: tested at 2 uM

First: O=C(COc1cccc2c1CCC2=O)NCCc1cccs1
Second: CCCc1nc(C(=O)NCCN2CCC(c3ccccc3C)C2)cs1 (centres undefined)
The INHIBITION of the first is lower: -27.22% for the first, 6.88% for the second.

First: COCCN(C(=O)c1cc(C)no1)c1ccc(C#N)cc1
Second: CN(CCOc1ccc(C#N)cc1)CC1CCS(=O)(=O)C1 (centres undefined)
The INHIBITION of the first is lower: -43.03% for the first, 14.59% for the second.

Compared with `COc1no[n+]([O-])c1-c1ccccc1`, `CO[C@H]1CN(C(=O)c2cc3ccccc3[nH]2)CC[C@H]1N` is lower in INHIBITION: 32.19% for the first, 13.24% for the second.

First: CC(C)(C)C(=O)N1CCCC1(C(=O)N1CCCC1)c1cnccn1 (centres undefined)
Second: Cn1ccc(C(=O)NC2CCC23CCN(C(=O)c2cnccn2)CC3)c1 (centres undefined)
The INHIBITION of the first is higher: 33.56% for the first, -3.25% for the second.

Going from `Cn1cc(C2CC3(CCN(C(=O)c4cccs4)CC3)NC2=O)cn1` (centres undefined) to `Cn1ccc(C(=O)NC2CCC23CCN(C(=O)c2ccccn2)CC3)c1` (centres undefined), the INHIBITION rises from -16.25% to 53.29%.

First: CN(C)C(C(=O)NCC1(C)COC1)c1cccc(F)c1 (centres undefined)
Second: CCCSCC(=O)NCc1cccc(CN(C)CC)c1
The INHIBITION of the first is lower: -15.77% for the first, 15.56% for the second.

Going from `N#Cc1cccc(N2CC3(CCN(C(=O)c4ccnnc4)C3)CC2=O)c1` (centres undefined) to `N#Cc1cccc(N2CC3(CCN(C(=O)c4cccnc4)C3)CC2=O)c1` (centres undefined), the INHIBITION falls from 25.24% to 11.72%.

Compared with `COc1ccc(CN2CCC3(CC(=O)N(c4cccc(F)c4)C3)C2)cc1` (centres undefined), `O=C1CC2(CCN(Cc3ccncc3)C2)CN1c1cccc(F)c1` (centres undefined) is higher in INHIBITION: 40.4% for the first, 54.62% for the second.

First: O=C1CC2(CCN(Cc3cccnc3)C2)CN1c1cccc(F)c1 (centres undefined)
Second: N#Cc1cccc(N2CC3(CCN(C(=O)c4ccncc4)C3)CC2=O)c1 (centres undefined)
The INHIBITION of the first is lower: 38.49% for the first, 53.77% for the second.

Going from `CCc1ccc(OCCn2cccn2)cc1` to `CN1CCN(CCOc2ccc(NC(=O)c3ccoc3)cc2)CC1`, the INHIBITION rises from -3.72% to 6.78%.

Going from `COc1c(C2CCCN2C(=O)c2csc(C3CC3)n2)c(C)nn1C` (centres undefined) to `COc1c(C2CCCN2C(=O)c2ccnc(N(C)C)c2)c(C)nn1C` (centres undefined), the INHIBITION rises from 15.13% to 30.91%.

Compared with `CCOc1cccc2c1OCC(=O)N(c1ccc(N(C)C)cc1)C2`, `CCOc1cccc2c1OCC(=O)N(c1ccc3c(c1)OCO3)C2` is lower in INHIBITION: 43.74% for the first, 25.73% for the second.

Going from `CCOc1cccc2c1OCC(=O)N(c1ccc3c(c1)OCCO3)C2` to `Cc1ncsc1COC(=O)c1cccc2c1OCCO2`, the INHIBITION falls from 67.29% to 38.1%.

Compared with `COC(=O)c1ccc(C2CC(=O)Nc3c2cnn3C)cc1` (centres undefined), `CC(C)(C)n1ncc2c1NC(=O)CC2c1ccc(C#N)cc1` (centres undefined) is lower in INHIBITION: 13.95% for the first, 7.42% for the second.

Going from `Cn1cnnc1C1CCCN(C(=O)NCc2cc[nH]n2)C1` (centres undefined) to `CC(C)n1c(C2CCCN(CC(=O)NC(N)=O)C2)nc2ccccc21` (centres undefined), the INHIBITION falls from 28.65% to 0.31%.

Compared with `O=C(c1ccc[nH]1)N1CCN(C(c2ccccc2)C(F)(F)F)CC1` (centres undefined), `CCCSc1ccccc1NC(=O)N1CCN(C(=O)c2ccc[nH]2)CC1` is higher in INHIBITION: 11.88% for the first, 65.76% for the second.

Going from `CCCSc1ccccc1NC(=O)N1CCC(N2CCSCC2)CC1` to `CN1CCC(N(C)CCC(=O)N2CCC(CCc3ccccc3)CC2)C1` (centres undefined), the INHIBITION rises from 27.05% to 66.79%.

First: CC(C)C(C(=O)N1CCCN(c2nccs2)CC1)n1cncn1 (centres undefined)
Second: CCc1nsc(N2CCCN(C(=O)c3ccc(CC)o3)CC2)n1
The INHIBITION of the first is higher: 15.47% for the first, -2.93% for the second.

First: CN1CCC(N(C)CCC(=O)N2CCC(OCc3ccccc3)CC2)C1 (centres undefined)
Second: CN1CCC(N(C)CCC(=O)N2CCC(Cc3ccc(F)cc3)CC2)C1 (centres undefined)
The INHIBITION of the first is lower: -83.25% for the first, 20.36% for the second.

First: Cc1cnc(N2Cc3cnn(Cc4ccc(F)cc4)c3C2)nc1N(C)C
Second: CN(C)c1nc2c(c(=O)[nH]1)CCN(C(=O)c1cccc3nccnc13)C2
The INHIBITION of the first is higher: 41.78% for the first, -16.93% for the second.

Compared with `CNC(=O)c1sccc1S(=O)(=O)Nc1ccc(C)cc1`, `CNC(=O)c1sccc1S(=O)(=O)NC` is lower in INHIBITION: 52.36% for the first, 31.27% for the second.

Compared with `CNS(=O)(=O)c1ccsc1C(=O)OC`, `CS(=O)(=O)CCC(=O)Nc1cc(Cl)c(Cl)cn1` is higher in INHIBITION: -12.44% for the first, 38.49% for the second.

First: Cc1nonc1C1CCCN1C(=O)c1cn2ccsc2n1 (centres undefined)
Second: Cc1nc2sccn2c1C(=O)N1CCc2[nH]cnc2C1
The INHIBITION of the first is lower: -120.95% for the first, -13.03% for the second.

First: Cn1cc(CN2CCCC3(COCCN(c4cccnc4)C3)C2)cn1 (centres undefined)
Second: O=C(c1ccoc1)N1CCOCC2(CCN(Cc3cccs3)C2)C1 (centres undefined)
The INHIBITION of the first is higher: 18.15% for the first, 3.11% for the second.

Going from `COc1cc2c(cc1C(=O)N1CC(c3ccncc3)C1)CCC2` to `COc1ccc(F)cc1C(=O)N1CC(c2ccncc2)C1`, the INHIBITION falls from 51.96% to -26.81%.

First: COc1ccc(C(=O)N2CC(c3ccncc3)C2)c(OC)c1OC
Second: CCN(C)Cc1cccc(CNC(=O)CSCc2ccncc2)c1
The INHIBITION of the first is higher: 45.56% for the first, -56.58% for the second.

Compared with `CC(CO)NC(=O)Nc1ccc(COC2CCCC2)cc1` (centres undefined), `COC(=O)C(NC(=O)COC1CCCCC1)c1ccccc1` (centres undefined) is higher in INHIBITION: 31.97% for the first, 54.52% for the second.

Going from `CC(C)N1CC(NC(=O)c2ccc(Cl)s2)CC1=O` (centres undefined) to `Cc1cnc(Nc2cccc(C3CCCN3C(=O)CO)n2)s1` (centres undefined), the INHIBITION rises from -28.5% to 35.31%.

First: CN(Cc1ccc(C#N)cc1)CC1CCS(=O)(=O)C1 (centres undefined)
Second: CC(O)CN1CCC(CN(C)Cc2ccc(C#N)cc2)CC1 (centres undefined)
The INHIBITION of the first is higher: 54.78% for the first, -3.99% for the second.

Going from `Cc1cc(=O)n2ncnc2n1CC(O)COCc1ccccc1Cl` (centres undefined) to `Cn1ccnc1C(=O)N1CCOC(Cc2ccccc2Cl)C1` (centres undefined), the INHIBITION rises from 19.59% to 61.99%.

Compared with `CN(CC(=O)Nc1ccccc1)C(=O)CN(C)c1ccc(Cl)cn1`, `CN(Cc1nc2ccccc2[nH]1)C(=O)CN(C)c1ccc(Cl)cn1` is higher in INHIBITION: -35.22% for the first, 60.71% for the second.

First: CN(Cc1nc2ccccc2[nH]1)C(=O)CN(C)c1ccccc1
Second: Cc1ccccc1CS(=O)(=O)CC(=O)N(C)Cc1ccccc1
The INHIBITION of the first is lower: -20.08% for the first, 34.25% for the second.

Compared with `Cc1ncsc1CN1CCn2c(COc3cccnc3)cnc2C1C` (centres undefined), `CCc1nccn1-c1cncc(C2CCCN2Cc2cccnc2)n1` (centres undefined) is higher in INHIBITION: -48.36% for the first, 18.91% for the second.

Compared with `CC(C)N1CCC(N(C)c2ccnc(N(C)C)n2)CC1`, `CN(C)c1nccc(N(C)C2CCCCC2)n1` is lower in INHIBITION: 69.67% for the first, 38.67% for the second.

Compared with `CN(C)c1nccc(N(C)C2CCOCC2)n1`, `COc1ccnc(N2CCC3(CC2)[C@H](O)C[C@@H]3OCCN(C)C)n1` is lower in INHIBITION: 19.59% for the first, -2.96% for the second.

First: CCN(C)Cc1cccc(CNC(=O)CSCc2ccccn2)c1
Second: Cc1cccnc1CN1CCOC(Cc2cccc3ccccc23)C1 (centres undefined)
The INHIBITION of the first is higher: 72.94% for the first, 31.05% for the second.

Compared with `Cc1nc2sccn2c1C(=O)N1CCc2c(nc(N(C)C)[nH]c2=O)C1`, `Cc1nc2sccn2c1C(=O)N1CCc2c(nc(N)[nH]c2=O)C1` is lower in INHIBITION: 68.02% for the first, -14.71% for the second.

First: Cc1nc(C(C)C)ncc1C(=O)N1CCc2c(nc(N(C)C)[nH]c2=O)C1
Second: CN(C)c1nc2c(c(=O)[nH]1)CCN(C(=O)c1c[nH]c(=O)c(Cl)c1)C2
The INHIBITION of the first is higher: 55.36% for the first, 33.9% for the second.

Compared with `O=C(Nc1nccs1)C1CCCN1Cc1ccccn1` (centres undefined), `CS(=O)(=O)N1CCCC1c1cccc(Nc2nccs2)n1` (centres undefined) is higher in INHIBITION: 12.47% for the first, 69.91% for the second.

First: CCc1nc(-c2ccc(NC(=O)N3CCCC3)cc2)no1
Second: CCc1nnc2n1CCN(C(=O)c1ccc3[nH]cnc3c1)C2
The INHIBITION of the first is lower: -75.24% for the first, -17.45% for the second.

Going from `Cc1nc(C2CCN(S(C)(=O)=O)CC2)nc2c1CCC(=O)N2CC(C)C` to `Cc1cc(C(F)(F)F)nn1CCCNC(=O)C1CCN(S(C)(=O)=O)CC1`, the INHIBITION rises from 0.12% to 40.25%.

First: Cc1cc(N2CCCC2(C)c2nc(C)cc(C(=O)N(C)C)n2)ncn1 (centres undefined)
Second: Cc1cnc(Nc2cccc(C3CCCN3Cc3cn(C)nc3C)n2)s1 (centres undefined)
The INHIBITION of the first is lower: -27.61% for the first, -15.38% for the second.

Compared with `CCOC(=O)N1CCN(C(=O)C2Cc3ccccc3CN2C)CC1` (centres undefined), `NC(=O)C(NC(=O)COC1CCCCC1)c1ccccc1` (centres undefined) is higher in INHIBITION: -55.24% for the first, 35.94% for the second.

First: Cc1ccccc1CN1CCCC1c1cccc(Nc2nccs2)n1 (centres undefined)
Second: c1ccc(CCN2CCCC2c2cccc(Nc3nccs3)n2)cc1 (centres undefined)
The INHIBITION of the first is lower: 15.61% for the first, 30.29% for the second.

Going from `CCN(CC)S(=O)(=O)N1CCCC1c1cccc(Nc2ncc(C)s2)n1` (centres undefined) to `CCN(Cc1c(F)cccc1Cl)c1cc(C2CCNCC2)nc(C)n1`, the INHIBITION falls from 56.16% to 23.76%.

Going from `CS(=O)(=O)NC[C@]12COC[C@H]1CN(CC1CCCC1)C2` to `CS(=O)(=O)NCCNCc1ccc(Br)s1`, the INHIBITION rises from 13.65% to 21.24%.

Compared with `O=C(CC1CN(Cc2ccccc2)CCO1)Nc1ccsc1` (centres undefined), `O=C(c1cccnc1)N1CCOC(Cc2ccccc2Cl)C1` (centres undefined) is lower in INHIBITION: 19.53% for the first, -41.48% for the second.

First: CCN(CCSc1ccccc1)C(=O)c1cn(C2CCC(N)CC2)nn1 (centres undefined)
Second: Cc1ccc(SCCN(C)C(=O)c2cn(C3CCC(N)CC3)nn2)cc1 (centres undefined)
The INHIBITION of the first is higher: 50.61% for the first, 40.47% for the second.

First: Cc1ccc(SCCCNC(=O)c2cn(C3CCC(N)CC3)nn2)cc1 (centres undefined)
Second: COCCCC(=O)Nc1[nH]nc(-c2ccncc2)c1C
The INHIBITION of the first is higher: 18.63% for the first, 1.03% for the second.

First: COCCNC(=O)CCNc1ccc(Cl)cn1
Second: COCCCC(=O)Nc1cc(Cl)c(Cl)cn1
The INHIBITION of the first is lower: 33.64% for the first, 66.26% for the second.

First: CS(=O)(=O)CCCC(=O)Nc1cc(-c2cccc(F)c2F)n[nH]1
Second: CS(=O)(=O)CCCC(=O)Nc1cc(Cl)c(Cl)cn1
The INHIBITION of the first is lower: -5.98% for the first, 59.08% for the second.

First: O=C(C1=CCCC1)N1CC[C@]2(C[C@H](OCc3cccnc3)CO2)C1
Second: O=C(c1cocn1)N1C[C@H]2CCC[C@@]2(COc2ccccn2)C1
The INHIBITION of the first is higher: -8.81% for the first, -14.27% for the second.

First: NC(=O)C(NC(=O)COC1CCCC1)c1ccccc1 (centres undefined)
Second: Cn1ccc(C(=O)NC2CCC23CCN(C(=O)c2ccncc2)CC3)c1 (centres undefined)
The INHIBITION of the first is higher: -6.27% for the first, -33.11% for the second.

Compared with `Cc1nc(C)c(CN2CCOC(Cc3ccccc3Cl)C2)nc1C` (centres undefined), `CCc1nc(C)c(CN2CCOC(Cc3ccccc3Cl)C2)[nH]1` (centres undefined) is lower in INHIBITION: 63.37% for the first, -26.78% for the second.

`Cn1ccnc1C(=O)N1CCOC(Cc2ccc(Cl)cc2)C1` (centres undefined) gave an INHIBITION of 43.23%.
